# High-throughput results from PubChem BioAssay.
# IL1B secr inh – inhibitors of inflammasome signaling (IL-1 beta secretion); hit rate 4.7% among 360,000; activity change, % at 57.5 µM; THP-1 LPS/ATP IL-1B secretion, AlphaLISA, 16 h; hits give low values; AID 743279; in the data active = activity change below about -50%; inconclusive = mostly about -30% to -49%; note: % is set by controls: 0 for no effect and ±100 for the full control effect
#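 Secreted IL-1B measured by AlphaLISA bead assay after 16 h compound exposure of THP-1 cells; compounds (final up to 57.5 uM) added 1 h before LPS (250 ng/mL) and ATP (1.25 mM) stimulation; lower signal means less secretion.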
# DT40 TDP1 no CPT – qHTS for Inhibitors of human tyrosyl-DNA phosphodiesterase 1 (TDP1): qHTS in cells in absence of CPT; DT40 Tdp1-/- hTDP1 cells, no CPT, ATP luminescence, 48 h; Potency, µM (titrated, usually from 46.2 µM), without a hit: top-dose activity change, negative = growth inhibition, hits mostly inhibitors; hit rate 15% among 420,000; note: potency is the fitted concentration of half-maximal effect; % is set by controls: 0 for no effect and ±100 for the full control effect; nearly all actives have a fitted effect of over 55% in size
#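 Growth of hTDP1-complemented DT40 Tdp1-knockout cells is measured by ATP luminescence after at least 48 hr compound exposure at 37 °C, with DMSO substituting for the 20 nM CPT used in the parallel screen.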
# DT40 TDP1 CPT – growth inhibition of DT40 Tdp1-/-;hTDP1 cells with camptothecin (screen for TDP1 inhibitors); Potency, µM (series often up to 46.2 µM), without a hit: at the highest dose activity change, negative = growth inhibition, actives largely listed as inhibitors; chicken DT40 Tdp1-/-;hTDP1 cells + 20 nM CPT, ATP luminescence, 48 h; hit rate 12% among 420,000; note: potency is the fitted concentration of half-maximal effect; % is set by controls: 0 for no effect and ±100 for the full control effect; nearly all actives have a fitted effect of over 55% in size
#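 Chicken DT40 Tdp1-/- cells complemented with human TDP1, 400 cells/well, exposed to compounds plus 20 nM camptothecin for at least 48 h at 37 C; viability read as ATP content by CellTiter-Glo luminescence.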
# TGFb SMAD3 inh – blocks TGF-b signaling | Potency, µM (top dose mostly 46.1 µM), without a hit: at the top dose activity, negative = inhibition, most hits filed as inhibitors | hit rate 1.2% among 410,000 | HepG2 CAGA-GFP TGF-b/SMAD3 reporter, GFP fluorescence, 18 h; TGF-beta stimulated, 500 pg/mL final | AID 588855; note: potency is the fitted concentration of half-maximal effect; % is set by controls: 0 for no effect and ±100 for the full control effect; nearly all actives have a fitted effect of over 65% in size
#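 Smad-responsive CAGA-GFP expression was quantified in HEPG2 cells exposed to compounds and 500 pg/mL final TGF-beta for 18 h at 37 degrees C; unstimulated wells defined full inhibition.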
# S-ASM inh – blocks human secretory acid sphingomyelinase | P17405 | placental ASM, HMU-PC fluorogenic substrate, 60 min | Potency, µM (titrated, usually from 57.5 µM), for the others: top-dose activity change, negative = inhibition, actives largely listed as inhibitors | hit rate 0.006% among 340,000 | AID 504937; note: potency is the fitted concentration of half-maximal effect
# Target sequence (P17405 47-631 limits assumed): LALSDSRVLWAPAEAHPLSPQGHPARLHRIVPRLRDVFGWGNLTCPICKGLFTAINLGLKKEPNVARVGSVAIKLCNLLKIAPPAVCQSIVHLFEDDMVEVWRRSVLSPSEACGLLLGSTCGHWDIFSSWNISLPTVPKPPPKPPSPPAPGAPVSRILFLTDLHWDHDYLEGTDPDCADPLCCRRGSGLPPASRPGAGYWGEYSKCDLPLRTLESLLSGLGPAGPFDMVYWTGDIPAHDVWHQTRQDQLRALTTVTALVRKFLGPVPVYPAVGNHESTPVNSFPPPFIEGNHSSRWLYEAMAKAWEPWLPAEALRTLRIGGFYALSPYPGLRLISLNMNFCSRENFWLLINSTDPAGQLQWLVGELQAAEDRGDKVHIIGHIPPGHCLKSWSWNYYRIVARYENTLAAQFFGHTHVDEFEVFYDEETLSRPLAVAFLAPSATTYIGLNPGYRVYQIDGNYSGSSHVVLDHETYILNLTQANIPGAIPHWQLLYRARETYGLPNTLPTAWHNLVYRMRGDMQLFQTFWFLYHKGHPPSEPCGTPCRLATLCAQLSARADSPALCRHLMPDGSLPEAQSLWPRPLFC
#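 Fluorescence read-out (Ex 386 nm, Em 447 nm) after stopping the reaction at pH 10. Enzyme: ASM from human placenta; substrate HMU-PC0, 9 uM final; 60 min, 37 °C. Compound preincubation 10 min, ambient temperature.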
# HepG2 tox – counter-screen for TGF-b inhibitors: cytotoxicity in HepG2 cells. AID 588856. hit rate 0.76% among 410,000. Potency, µM (doses to about 46.1 µM), without a hit: at the highest dose activity change, negative = cytotoxicity, actives largely listed as cytotoxic. HepG2 CAGA-GFP viability, ATP luminescence, 18 h; note: potency is the fitted concentration of half-maximal effect
#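 CellTiter-Glo luminescence gave cytotoxicity after 18 hours at 37 degrees C. The cells were HepG2 CAGA-GFP in 1% FBS DMEM, stimulated with 500 pg/mL TGF-beta after compound addition. %Activity was normalised to no-cell wells (complete cell-killing) and DMSO (no toxicity), and curves were fitted and classified.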
# * marks the source's active call; other numbers are inactive results; ? = inconclusive; . = no result shown. Only some compounds are listed: those with a hit (about 19% of all), similar ones and a draw of the others. Unless noted, calls come from the whole dose curve; as a rule, active = well fitted curve in the direction sought with a large enough effect; inconclusive = small, poorly fitted or top-dose-only effect, or another doubt; inactive = no such curve, though single readings can be large; an effect the other way counts as inactive or inconclusive.
SMILES,IL1B secr inh,DT40 TDP1 no CPT,DT40 TDP1 CPT,TGFb SMAD3 inh,S-ASM inh,HepG2 tox
O=C(C1CCCN(S(=O)(=O)c2cccc3nonc23)C1)N1CCN(c2cccc(C(F)(F)F)c2)CC1 (stereo unspecified),.,12µM*,15µM*,5%,.,-5%
Cc1ccc(Cc2c(-c3ccco3)nc3c4ccccc4ccn23)cc1,-6,15µM*,18µM*,?,.,-47%
COC(=O)C(C)(C(=O)OC)c1ccc(C(F)(F)F)cc1[N+](=O)[O-],51,4%,15%,-8%,-3%,-54%
Cc1cc(C)c(C#N)c(SCC(=O)c2ccccc2)n1,-12,-46%,16µM*,10µM*,-6%,-9%
COc1ccc2nc(N/C(N)=N/C(=S)Nc3ccccc3)nc(C)c2c1,-87*,8.2µM*,26µM*,-26%,41%,-11%
CCN(CC)CCCN(Cc1cc2cc(OC)ccc2[nH]c1=O)C(=O)Nc1ccc(F)cc1,-51*,21µM*,16µM*,1%,28%,-14%
COc1ccc(NC(=O)Cn2c(=O)n(Cc3nc(C)no3)c(=O)c3cc4c(cc32)OCO4)cc1OC,.,-1%,-10%,-2%,.,6%
CN1C(=O)c2c(sc3c2CC(C)(C)SC3)N2CCN=C12,-8,21µM*,21µM*,?,54%,-13%
Cc1nc(SCc2ccccc2)[nH]c(=O)c1CC(=O)OCC(C)C,19,-1%,-7%,5%,2%,-2%
C[C@H]1CCC[C@@]2(O[C@@H](CCO)C[C@@H](O)[C@@H]2O)O1,23,-7%,1%,?,0%,0%
CCn1c2ccccc2c2cc(/C=C3\C=Cc4ccccc43)ccc21,.,?,-20%,9%,.,-21%
COc1ccc(Cl)cc1NC(=O)Cn1nnc(C(=O)NCc2cccs2)c1N,.,1.2µM*,4.6µM*,-21%,.,-23%
CCCc1cc(=O)oc2cc(OCC(=O)NCCN3CCOCC3)c(Cl)cc12,15,16µM*,23µM*,-2%,.,3%
COc1cccc(C(=O)c2ccccc2C(=O)O)c1,34,9%,-4%,-19%,.,4%
CCOC(=O)C(=O)Nc1cc([N+](=O)[O-])ccc1C,0,1%,2%,-15%,0%,-13%
C[C@@]12C(=O)Nc3ccc(Cl)cc3C(=O)N1[C@H]1c3cc(Br)ccc3OC[C@@H]1[C@@H]2c1ccccc1,-28,?,23µM*,12%,-24%,-1%
COc1cccc(-c2ccc3c(c2)N(Cc2ccc(F)cc2)C(=O)C(C)S3)c1 (stereo unspecified),33,-23%,-5%,17%,.,1%
Cc1nc(C)c(C(=O)N/N=C/c2cc(Br)ccc2O)s1,119,3.7µM*,4.6µM*,?,-1%,-9%
Cc1cccc(/C=C2\Sc3ccc(C(=O)N4CCOCC4)cc3N(C)C2=O)c1,-9,?,?,-14%,-5%,-16%
c1ccc(Nc2ncncc2-c2ccc3c(c2)OCO3)cc1,.,-13%,-17%,.,.,.
CN1C(=O)C(C)(C)c2cc(S(=O)(=O)N3CCN(c4cccc(Cl)c4)CC3)ccc21,34,?,?,?,-12%,-19%
COc1cccc(O)c1O,.,4.6µM*,3.7µM*,.,.,.
CCOc1cc(/C=C\[N+](=O)[O-])ccc1OCC(=O)N1CCOCC1,-107*,2.3µM*,2.6µM*,?,-4%,-16%
CCn1c(=O)c2c(nc3n2CCCN3CCc2ccc(OC)c(OC)c2)n(C)c1=O,4,?,-24%,?,4%,-12%
CCOC(=O)c1c2ccc(OCC(=O)N/N=C/c3ccc(C)cc3)cc2n2ccccc12,4,18µM*,?,-3%,196%,0%
SMILES,IL1B secr inh,DT40 TDP1 no CPT,DT40 TDP1 CPT,TGFb SMAD3 inh,S-ASM inh,HepG2 tox
COc1cccc(-c2cc(C(F)(F)F)nc(-n3cc(Cl)cn3)n2)c1,.,16µM*,?,-3%,-7%,-5%
O=C1C=C(c2ccc3cc[nH]c3c2)C[C@@H](c2ccc3c(c2)OCO3)C1,2,10µM*,1.8µM*,?,-6%,-8%
Cc1cc(C)c(C(=O)/C=C/c2cccs2)c(=O)[nH]1,-73*,?,?,-2%,2%,-13%
COc1ccc(OCc2cc(C(=O)NCC(C)Oc3cccnc3)no2)c(Cl)c1 (stereo unspecified),-17,?,?,-5%,.,-17%
O=C(c1cccc(Cl)c1)N1CCN(C(=O)c2ccco2)CC1,0,3%,-28%,6%,0%,6%
Cc1ccc(NC(=O)c2cccnc2)c([N+](=O)[O-])c1,?,18µM*,18µM*,-6%,-1%,0%
Cc1ccc(NC(=O)N2CCN(Cc3nc4ccc(C)cc4o3)CC2)cc1,.,-29%,-25%,-8%,.,-15%
COC(=O)COc1ccccc1/C=C1/NC(=O)NC1=O,-71*,-11%,9%,-6%,3%,-2%
COc1cc(/C=C2/SC(=O)NC2=O)ccc1Oc1ccc([N+](=O)[O-])cc1[N+](=O)[O-],?,?,?,?,-2%,-18%
O=C(COc1ccccc1C(=O)O)Nc1cccc2ccccc12,16,14%,0%,-5%,8%,2%
Cc1cc(Br)cn2c(Cc3ccccc3)c(-c3cccc(Cl)c3)nc12,37,23µM*,13µM*,.,.,.
Cc1ccc(S(=O)(=O)NCC(=O)N(c2ccccc2)C(C(=O)NCc2ccccc2)c2ccco2)cc1 (stereo unspecified),?,18µM*,?,?,-2%,-5%
